Screening results from PubChem BioAssay.
Autofluor counter – flagged as autofluorescent in microsphere protease counterscreen; compound autofluorescence counterscreen, microsphere flow cytometry; active compounds read high; fluorescence intensity (no concentration beside the values); actives 3.1% (n = 360,000); in the data active = fluorescence intensity above about 16000; inconclusive = no clear call, values can overlap the other calls
CCHF vOTU inh – CCHFV vOTU protease inhibitors, primary screen, biochemical, Pep-AMC substrate, fluorescence; Crimean-Congo hemorrhagic fever virus L polyprotein viral ovarian tumor (vOTU) protease …; inhibition, % at 11.5 µM; actives 0.55% (n = 370,000); in the data active = inhibition above about 30%
SARS 3CLpro inh – SARS-CoV 3CLpro protease inhibitors, primary screen, biochemical, quenched FRET; recombinant SARS-CoV 3CLpro, quenched FRET peptide cleavage; inhibition, % at 6 µM; actives 0.14% (n = 290,000); AID 1706, 2009; in the data active = inhibition above about 12%
BoNT F protease – BoNT/F light chain protease inhibitors, primary screen, biochemical, flow cytometry, MLPCN library | actives 0.22% (n = 360,000) | Multiplex microsphere protease cleavage assay | inhibition, % at 10 µM | Botulinum neurotoxin type F light chain protease (Clostridium botulinum); in the data active = inhibition above about 35%, passing the limit was not always enough; inconclusive = no clear call, values can overlap the other calls
Anthrax LF prot – Bacillus anthracis LF protease inhibitors, primary screen, biochemical, multiplex microsphere, MLPCN library; Lethal factor (Bacillus anthracis), P15917; multiplex microsphere protease cleavage assay; inhibition, % at 10 µM; actives 0.12% (n = 360,000); AID 588501, 2011
BoNT A protease – BoNT/A light chain protease inhibitors, primary screen, biochemical, flow cytometry, MLPCN library | inhibition, % at 10 µM | Botulinum neurotoxin type A light chain protease (Clostridium botulinum A str. ATCC 3502) | AID 588499, 2011 | multiplex microsphere protease substrate cleavage | actives 0.17% (n = 360,000)
BoNT-A LC CP1 – BoNT/A light chain protease inhibitors, confirmation, biochemical, flow cytometry, cherry pick 1 | shares compounds with BoNT F protease | multiplex microsphere protease assay | inhibition, % at 10 µM | actives 3% (n = 720); in the data active = inhibition above about 32%
BoNTF LC inh 1 – BoNT/F light chain protease inhibitors, confirmation, biochemical, flow cytometry, cherry pick 1; AID 602140, 2011; shares compounds with BoNT F protease; inhibition, % at 10 µM; multiplex microsphere protease cleavage assay; 720 tested, under 10 active; call rule not given here
Anthrax LF CP1 – Bacillus anthracis LF protease inhibitors, confirmation, biochemical, multiplex microsphere, cherry pick 1; shares compounds with BoNT F protease; multiplex microsphere protease cleavage assay; inhibition, % at 10 µM; 720 tested, under 10 active; call rule not given here
Numbers stand for hits; 0 = inactive; ? = inconclusive; - = not tested or not shown. An excerpt weighted towards active compounds, which were near 3.9% of everything screened. Cut-off read from the data, not from the text of the source, unless noted: active = inhibition above about 30%; inconclusive = no clear call, values can overlap the other calls; inactive = below that.

SMILES	Autofluor counter	CCHF vOTU inh	SARS 3CLpro inh	BoNT F protease	Anthrax LF prot	BoNT A protease	BoNT-A LC CP1	BoNTF LC inh 1	Anthrax LF CP1
O=C1N(c2ccccc2)c2ccccc2C1(O)C(F)(F)F (stereo not drawn)	0	0	0	0	35.9	0	0	0	0
Cc1ccc(S(=O)(=O)N2[C@@H](c3ccccc3)C(C(=O)O)=CC[C@H]2c2cccc(Cl)c2)cc1	0	0	-	0	0	0	-	-	-
COc1ccc(C(c2nnnn2CS(=O)(=O)c2ccc(C)cc2)N2CCN(Cc3ccccc3)CC2)cc1 (stereo not drawn)	0	0	0	0	0	0	0	0	0
CC(=O)Nc1ccc(S(=O)(=O)Oc2ccc3c(c2)C(C)=CC(C)(C)N3)cc1	-	-	0	-	-	-	-	-	-
COc1ccccc1Oc1ncnc2sccc12	0	0	0	36.7	0	0	0	0	0
Cc1ccc(C(=O)NCc2ccco2)cc1Br	0	0	0	0	0	?	-	-	-
O=C(NCc1ccc2c(c1)OCO2)c1cccc([N+](=O)[O-])c1	0	0	0	0	0	0	-	-	-
COc1ccc(C2CC(c3cccs3)=NN2c2nc(-c3ccccc3)cs2)cc1OC (stereo not drawn)	0	0	0	0	0	0	0	0	0
CC(=O)c1cccc(NC(=O)c2ccc(Br)o2)c1	0	0	0	0	0	0	-	-	-
CCS(=O)(=O)N1N=C(c2cccc(NS(C)(=O)=O)c2)CC1c1ccccc1 (stereo not drawn)	25649	0	0	0	43.6	94.3	0	-	0
CCOC(=O)c1cc(C(=O)c2cccs2)n2ccc(C(C)=O)cc12	0	0	0	0	0	35.3	0	0	0
CCc1cc(C(=O)c2ccc(Br)cc2)c(NC(=O)CN(CC)CC)s1	0	0	0	?	31.8	0	0	0	0
COc1ccc(CCNC(=O)CSC2=NS(=O)(=O)c3cc(F)ccc3N2)cc1OC	0	0	-	0	0	0	-	-	-
CCSc1nc2sc3c(c2c(=O)n1C1CCCCC1)CCN(C)C3	0	0	-	0	0	45.2	0	0	0
O=C(NCc1ccccc1)C(c1ccc(F)cc1)N(Cc1ccc2c(c1)OCO2)C(=O)Cn1nnc(-c2cccs2)n1 (stereo not drawn)	0	0	0	50.9	0	0	0	0	0
Cc1ccc(-n2cc3c(-c4cccc(Br)c4)nnc(C)c3n2)cc1	38801	0	0	63.0	?	?	0	0	0
Cc1ccc(NC(=O)Cc2ccsc2)cc1S(=O)(=O)N1CCOCC1	0	0	-	0	0	0	-	-	-
CCOC(=O)C1=CCN(S(=O)(=O)c2ccccc2C)C1c1ccc(F)cc1 (stereo not drawn)	0	0	-	0	0	0	-	-	-
O=C(c1ccccc1)c1sc(N2CCCCCC2)nc1-c1ccccc1	0	0	0	0	33.7	53.9	0	0	0
COc1ccccc1Cc1c(-c2ccc(C#N)cc2)nc2c(C)cc(Br)cn12	0	0	-	0	0	0	-	-	-
O=C1CN(C(=O)C2CC2)c2ccccc2N1	0	0	0	37.0	0	0	0	0	0
CC(=O)c1ccc(S(=O)(=O)Nc2ccc(C(=O)N3CCC3)cc2)cc1	0	0	-	40.1	0	0	0	0	0
COc1ccc(CNC(=O)/C=C/[C@H]2O[C@@H](n3cc(C)c(=O)[nH]c3=O)C[C@@H]2O)cc1	0	0	-	0	0	0	-	-	-
CCc1ccc2[nH]c(=O)c(CN(Cc3ccco3)S(=O)(=O)c3ccc4c(c3)OCCO4)cc2c1	0	0	0	0	0	0	-	-	-
COc1ccc(-n2c(C)nnc2SCC(=O)N2CCOCC2)cc1	0	0	0	47.2	0	0	0	0	0
COc1ccccc1N(CC(=O)Nc1ccccc1C(=O)N1CCOCC1)S(C)(=O)=O	0	0	0	0	0	0	-	-	-
Cc1c(C(=O)O)sc2nc(-c3cccs3)cc(C(F)(F)F)c12	0	0	0	0	0	0	0	0	0
